Structures are written as SMILES. Results filed as inconclusive are left out. Calls of active or inactive are those of the source. How the source made its calls: active means hit-call score of the fitted dose curve at least 0.9, where 1 is the maximum; inconclusive means response in the unintended direction; inactive means score below 0.9.

A short description of assay [1]: TOX21_p53_BLA_p2_viability: Viability Assessment in the Tox21 HCT-116 p53 Agonism Beta-lactamase Assay, Phase 2 (AID 2283591).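 Further: actives lower the ATP signal meaning cytotoxicity.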 The gist of the method:
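HCT-116 p53-bla cells (4000/well) rested 5 h at 37C, then received compounds in DMSO (217-fold dilution) for 16 h at 37C, 5% CO2. After the CCF4 read, CellTiter-Glo was added; ATP luminescence was read after 30 min at room temperature.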

Assay [2] concerns the target Cellular tumor antigen p53 (Homo sapiens) (UniProt P04637). Description: TOX21_p53_BLA_p2_ratio: Tox21 HCT-116 p53 Agonism Beta-lactamase Assay, Ratio, Phase 2 (AID 2283592). Summed up:
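An inducible beta-lactamase reporter in HCT116 cells signals p53 pathway activation. After 16 h chemical exposure at 37C, cells load CCF4-AM substrate for 2 h at room temperature; activity is the cleaved/uncleaved emission ratio relative to DMSO.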

Assay [3] can be described thus: TOX21_p53_BLA_p3_viability: Viability Assessment in the Tox21 HCT-116 p53 Agonism Beta-lactamase Assay, Phase 3 (AID 2283593).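 Further: cells exposed to compound for 16 h before reading.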 The gist of the method:
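HCT-116 cells (4000/well) rested 5 h at 37C, then got DMSO compounds by pin tool (217-fold dilution) for 16 h at 37C, 5% CO2. After the bla read, CellTiter-Glo was added and luminescence read at 30 min, room temperature.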

The target in assay [4] is Cellular tumor antigen p53 (Homo sapiens) (UniProt P04637). As to the kind of experiment: TOX21_p53_BLA_p3_ratio: Tox21 HCT-116 p53 Agonism Beta-lactamase Assay, Ratio, Phase 3 (AID 2283596). Summed up:
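HCT116 p53-bla cells (4000/well) given compound in DMSO (217-fold dilution) after 5 h, incubated 16 h at 37C. CCF4-AM substrate 2 h at room temperature; 460/530 nm emission ratio, gain fitted against DMSO.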

The nature of assay [5]: TOX21_p53_BLA_p4_viability: Viability Assessment in the Tox21 HCT-116 p53 Agonism Beta-lactamase Assay, Phase 4 (AID 2283597).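 Further: hits lower the luminescence signal meaning cytotoxicity.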 The gist of the method:
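Compound exposure of HCT116 cells lasts 16 h at 37C, 5% CO2, with DMSO stocks diluted 217-fold. Cellular ATP is then quantified by CellTiter-Glo luminescence after 30 min at room temperature.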

Assay [6] concerns the target Cellular tumor antigen p53 (Homo sapiens) (UniProt P04637). Description: TOX21_p53_BLA_p5_ratio: Tox21 HCT-116 p53 Agonism Beta-lactamase Assay, Ratio, Phase 5 (AID 2283599). The gist of the method: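 HCT-116 cells carrying a p53-inducible beta-lactamase reporter were seeded at 4000 cells/well and dosed after 5 h with compound in DMSO (217-fold dilution). After 16 h at 37C, CCF4-AM substrate was added for 2 h, and the 460/530 nm emission ratio was scored as gain-of-signal versus DMSO.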

Assay [7] is described as follows: TOX21_p53_BLA_p5_viability: Viability Assessment in the Tox21 HCT-116 p53 Agonism Beta-lactamase Assay, Phase 5 (AID 2283600). The gist of the method: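 Counter-readout for cytotoxicity: ATP-dependent luminescence from CellTiter-Glo, read in the beta-lactamase wells after 30 min at RT, following a 16 h compound exposure at 37C.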
Assay [8] deals with Cellular tumor antigen p53 (Homo sapiens) (UniProt P04637). As to the kind of experiment: TOX21_p53_BLA_p4_ratio: Tox21 HCT-116 p53 Agonism Beta-lactamase Assay, Ratio, Phase 4 (AID 2283601). The gist of the method: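 HCT116 cells carrying an inducible beta-lactamase reporter were plated at 4000 cells/well, rested 5 h, then exposed to compounds in DMSO (217-fold dilution) for 16 h at 37C. CCF4-AM substrate was loaded 2 h at room temperature; 460/530 nm emission ratio scored gain-of-signal versus DMSO.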
Chain of Cellular tumor antigen p53 (Homo sapiens) (P04637 whole entry, looked up): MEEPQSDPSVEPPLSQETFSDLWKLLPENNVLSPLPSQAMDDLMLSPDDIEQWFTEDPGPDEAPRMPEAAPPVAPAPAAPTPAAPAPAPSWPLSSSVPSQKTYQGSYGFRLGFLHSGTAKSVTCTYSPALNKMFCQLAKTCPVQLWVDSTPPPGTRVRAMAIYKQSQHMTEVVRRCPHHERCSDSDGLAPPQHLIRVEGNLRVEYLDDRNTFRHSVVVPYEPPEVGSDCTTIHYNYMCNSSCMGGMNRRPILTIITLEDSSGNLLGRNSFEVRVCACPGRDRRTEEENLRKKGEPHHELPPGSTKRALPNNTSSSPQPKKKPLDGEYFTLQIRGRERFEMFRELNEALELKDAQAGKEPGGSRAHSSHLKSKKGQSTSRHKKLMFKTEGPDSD

Usually AC50 stands for the concentration at which the activity in the assay is half-maximal. As to `CSc1ccc2c(c1)C(N1CCN(C)CC1)Cc1ccccc1S2` (centres undefined), the half-maximal activity concentration (AC50) in assay [1] is 36.3 µM (active); in assay [2] it was 44.4 µM (active); in assay [3], 37.8 µM (active); in assay [5] it was 34.5 µM (active); in assay [7], 38.3 µM (active); in assay [8], 42.4 µM (active). Moreover, the result in assay [4] and in assay [6] was inactive.

Consider `C=CC(=O)OCC1CC2CC1C1CCC(COC(=O)C=C)C21` (centres undefined), for which the AC50 in assay [1] was 65.8 µM (active); in assay [2] it was 55.2 µM (active); in assay [5] it was 64.1 µM (active); in assay [6], 74.8 µM (active); in assay [8] it was 53 µM (active). The molecule was classed as inactive in assay [3], in assay [4] and in assay [7].

As for `CCN(CC)CCCC(C)Nc1c2ccc(Cl)cc2nc2ccc(OC)cc12` (centres undefined), the molecule was classed as inactive in assay [1], in assay [3], in assay [5] and in assay [7]. Besides, the AC50 in assay [2] is 25.8 µM (active); in assay [4] it was 23.7 µM (active); in assay [6] it was 38.7 µM (active); in assay [8] it was 35.1 µM (active).

With `CC1(COc2ccc(CC3SC(=O)NC3=O)cc2)CCCCC1` (centres undefined), the concentration at half-maximal activity (AC50) is 28.8 µM (active) in assay [1]; 36.7 µM (active) in assay [2]; 35.1 µM (active) in assay [3]; 27.1 µM (active) in assay [4]; 18.6 µM (active) in assay [5]; 27.6 µM (active) in assay [6]. For the same molecule, the half-maximal activity concentration (AC50) in assay [7] is 21.6 µM (active); in assay [8], 34.7 µM (active).

With `CCCCC(CC)COCCCN` (centres undefined), the call in assay [1], in assay [2], in assay [3], in assay [4], in assay [5] and in assay [6] was inactive. Further, the call in assay [7] and in assay [8] was inactive.

For the molecule `O=C1c2cccc(O)c2C(=O)c2c(O)cccc21`, the call in assay [1], in assay [2], in assay [3], in assay [4], in assay [5] and in assay [6] was inactive. The result in assay [7] and in assay [8] was inactive.

Regarding `Cc1cc(CC(=O)O)n(C)c1C(=O)c1ccc(Cl)cc1`, the molecule was classed as inactive in assay [1], in assay [2], in assay [3], in assay [4], in assay [5] and in assay [6]. Besides, the molecule was called inactive in assay [7] and in assay [8].

On to `c1ccc2c(CC3=NCCN3)cccc2c1`, for which the result in assay [1], in assay [2], in assay [3], in assay [4], in assay [5] and in assay [6] was inactive. The call in assay [7] and in assay [8] was inactive.

Turning to `CN1CCN(CCCN2c3ccccc3Sc3ccc(C(F)(F)F)cc32)CC1`, the AC50 in assay [1] is 36.4 µM (active); in assay [5], 33.9 µM (active); in assay [8], 43.1 µM (active). Also, the result in assay [2], in assay [3], in assay [4], in assay [6] and in assay [7] was inactive.

Consider `CC1=C(/C=C/C(C)=C/C=C/C(C)=C\C=O)C(C)(C)CCC1`, for which the AC50 was 72.1 µM (active) in assay [1]; 64.9 µM (active) in assay [3]; 75.3 µM (active) in assay [4]; 80.9 µM (active) in assay [5]; 66.7 µM (active) in assay [6]; 74.6 µM (active) in assay [7]. Moreover, the result in assay [2] and in assay [8] was inactive.

For `CC[C@@H](C(=O)O)[C@@H]1O[C@@H]([C@@H](C)[C@H](O)[C@H](C)C(=O)[C@H](CC)[C@H]2O[C@]3(C=C[C@@H](O)[C@]4(CC[C@@](C)([C@H]5CC[C@](O)(CC)[C@H](C)O5)O4)O3)[C@H](C)C[C@@H]2C)[C@@H](C)C[C@@H]1C`, the call in assay [1], in assay [3], in assay [5] and in assay [7] was inactive. For the same molecule, the concentration at half-maximal activity (AC50) is 4.53 µM (active) in assay [2], 7.64 µM (active) in assay [4], 7.63 µM (active) in assay [6] and 5.21 µM (active) in assay [8].

With `O=S(c1cc(Cl)cc(Cl)c1O)c1cc(Cl)cc(Cl)c1O`, the molecule was called inactive in assay [1], in assay [3], in assay [5], in assay [6] and in assay [7]. The concentration at half-maximal activity (AC50) in assay [2] was 16.2 µM (active); in assay [4] it was 6.85 µM (active); in assay [8], 15.1 µM (active).

Regarding `CO[C@H]1C[C@H](O[C@H]2[C@H](C)O[C@@H](O[C@@H]3/C(C)=C/C[C@@H]4C[C@@H](C[C@]5(C=C[C@H](C)[C@@H](C6CCCCC6)O5)O4)OC(=O)[C@@H]4C=C(C)[C@@H](O)[C@H]5OC/C(=C\C=C\[C@@H]3C)[C@]54O)C[C@@H]2OC)O[C@@H](C)[C@@H]1O`, the AC50 is 5.93 µM (active) in assay [1]; 9.45 µM (active) in assay [3]; 15.8 µM (active) in assay [4]; 5.07 µM (active) in assay [5]; 7.81 µM (active) in assay [6]; 6.84 µM (active) in assay [7]. In addition, the result in assay [2] and in assay [8] was inactive.

These data come from PubChem BioAssay (EPA / NIEHS).
